Compound activity (PubChem BioAssay)
Only some compounds are listed: those with a hit (about 21% of all), similar ones and a draw of the others.
ClpP mod: qHTS Assay for Activators of ClpP. purified B. subtilis ClpP, FRET peptide cleavage, 20 min. hit rate 1.9% among 340,000. Potency, µM (doses to about 57.5 µM), for the others: at the top dose activity change, negative = active; active = well fitted falling curve with a large enough effect; inconclusive = small, poorly fitted or top-dose-only effect; inactive = no such curve, though single readings can be large or run the other way; also: potency is read from the fitted curve at half-maximal effect; the source files actives as falling curves though it sought activators and does not explain the sign; nearly all actives have a fitted effect of over 65% in size
Target sequence (P80244 whole entry, looked up): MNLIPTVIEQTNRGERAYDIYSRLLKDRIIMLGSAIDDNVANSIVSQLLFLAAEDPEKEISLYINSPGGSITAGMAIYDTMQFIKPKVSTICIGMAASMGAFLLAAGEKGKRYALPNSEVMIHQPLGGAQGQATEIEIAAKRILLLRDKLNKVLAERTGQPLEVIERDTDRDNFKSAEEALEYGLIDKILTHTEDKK
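Purified B. subtilis ClpP, 10 microg/mL final in Tris/HCl pH8 with KCl, BSA, glycerol and Tween-20, cleaved an Abz/nitrotyrosine-quenched decapeptide. Fluorescence (ex 320, em 430) was read at 0 and 20 min at room temperature. Delta was normalized to 5.8 microM ADEP and DMSO/no-enzyme controls.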
D3 antag: blocks the human D3 dopamine receptor; hit rate 2.5% among 360,000; D3R cells, DiscoveRx beta-arrestin luminescence, antagonist mode; stronger effect = lower value; P35462; max response, negative = inhibition, %; in the data active = max response below about -50%; inconclusive = no clear call, values can overlap the other calls; also: % is scaled to controls: 0 for no effect and ±100 for the full control effect
Target sequence (P35462 whole entry, looked up): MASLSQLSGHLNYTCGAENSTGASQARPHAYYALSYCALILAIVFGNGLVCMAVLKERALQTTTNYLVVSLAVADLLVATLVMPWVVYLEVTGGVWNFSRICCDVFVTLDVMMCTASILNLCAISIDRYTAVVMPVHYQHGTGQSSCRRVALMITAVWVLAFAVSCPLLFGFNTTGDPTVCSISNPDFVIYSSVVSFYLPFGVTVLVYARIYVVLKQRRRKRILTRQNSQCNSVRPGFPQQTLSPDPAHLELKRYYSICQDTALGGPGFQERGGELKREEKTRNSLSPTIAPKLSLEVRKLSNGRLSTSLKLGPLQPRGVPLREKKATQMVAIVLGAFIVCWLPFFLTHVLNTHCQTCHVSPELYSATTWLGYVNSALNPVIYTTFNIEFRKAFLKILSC
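Cells plated overnight at 1500 cells/well, then exposed to library compounds with dopamine controls for 90 minutes at 37 degrees C. DiscoveRx reagent added for 30–60 minutes at room temperature; luminescence read, quantitative HTS format.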
D3 ag: activates the human D3 dopamine receptor; P35462; D3R DiscoveRx beta-arrestin cells, luminescence, 90 min; max activation, %; hit rate 0.58% among 410,000; AID 652048; in the data active = max activation above about 30%; also: 0% is about no effect
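Agonist-mode cell screen: cells plated at 1500/well and incubated overnight at 37 °C, then exposed to library compounds for 90 min at 37 °C. Detection reagent was added for 30–60 min at room temperature, and luminescence was read.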
DT40 TDP1 no CPT: qHTS for Inhibitors of human tyrosyl-DNA phosphodiesterase 1 (TDP1): qHTS in cells in absence of CPT; DT40 Tdp1-/- hTDP1 cells, no CPT, ATP luminescence, 48 h; Potency, µM (doses to about 46.2 µM), for the others: at the highest dose activity change, negative = growth inhibition, most hits filed as inhibitors; hit rate 15% among 420,000; also: potency is read from the fitted curve at half-maximal effect; % is scaled to controls: 0 for no effect and ±100 for the full control effect; nearly all actives have a fitted effect of over 55% in size
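Luminescent ATP content (CellTiter-Glo) served as the growth readout. Knockout chicken DT40 cells expressing human TDP1 were exposed to compounds without camptothecin for a minimum 48 hr at 37 °C.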
IL1B secr inh: inhibitors of inflammasome signaling (IL-1 beta secretion) | THP-1 LPS/ATP IL-1B secretion, AlphaLISA, 16 h; stronger effect = lower value | AID 743279 | hit rate 4.7% among 360,000 | activity change, % at 57.5 µM; in the data active = activity change below about -50%; inconclusive = mostly about -30% to -49%; also: % is scaled to controls: 0 for no effect and ±100 for the full control effect
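THP-1 cells pretreated 1 hr with compounds (up to 57.5 uM final), then stimulated with LPS (250 ng/mL final) plus ATP (1.25 mM final); secreted IL-1B measured by AlphaLISA after 16 hr, decreased signal indicating inhibition.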
TDP1 cell CPT: DT40-hTDP1 cell growth loss with CPT. hit rate 12% among 420,000. Potency, µM (series often up to 46.2 µM), without a hit: top-dose activity change, negative = growth inhibition, usual class: inhibitors. chicken DT40 Tdp1-/-;hTDP1 cells + 20 nM CPT, ATP luminescence, 48 h; also: potency is read from the fitted curve at half-maximal effect; % is scaled to controls: 0 for no effect and ±100 for the full control effect; nearly all actives have a fitted effect of over 55% in size
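Chicken DT40 Tdp1-/- cells complemented with human TDP1, 400 cells/well, exposed to compounds plus 20 nM camptothecin for at least 48 h at 37 C; viability read as ATP content by CellTiter-Glo luminescence.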
The depositor's hits bear a star; u = inconclusive; x = not tested or not shown. Unless noted, calls follow the shape of the dose curve; as a rule, active = well fitted inhibition curve with a large enough effect; inconclusive = small, poorly fitted or top-dose-only effect; inactive = flat fitted curve, though single readings scatter.

SMILES | ClpP mod | D3 antag | D3 ag | DT40 TDP1 no CPT | IL1B secr inh | TDP1 cell CPT
CCOC(=O)N1CCN(C(=O)c2oc3ccc(S(=O)(=O)N4CCCCC4)cc3c2C)CC1 | -1% | 18 | 44* | u | 16 | u
COc1cccc(C2(c3cccc(OC)c3)CC2C(=O)Nc2cccc3ccccc23)c1 (configuration not stated) | 1% | -14 | -1 | 26µM* | 16 | u
O=C(O)c1cccc2c1C(=O)c1ccc(N3CCCCC3)cc1S2(=O)=O | -1% | -22 | -5 | -3% | 21 | -2%
CCC(=O)N1CCc2cc(Br)cc(S(=O)(=O)CCC(=O)NCCc3ccc(Cl)cc3)c21 | -1% | x | -2 | u | x | -27%
Cc1c(C(=O)N2CCCC2)sc2ncnc(NCCN(C)C)c12 | x | x | x | -11% | x | -3%
CNC(=O)/C(C#N)=C/c1cn(CC(=O)NCc2ccco2)c2ccccc12 | -13% | -3 | -6 | -2% | -14 | 2%
COC(=O)C(C)NC(=O)N1CCN(c2nnc(C)c3c(C)n(-c4ccc(Cl)cc4)nc23)CC1 (configuration not stated) | -13% | x | -15 | 23µM* | x | u
Cc1[nH]n(-c2ccccc2)c(=O)c1/C=N/N(c1ccccc1)c1ccccc1 | x | 0 | -20 | u | -10 | u
CCOC(=O)N1CCc2c(sc3c2c(=O)n(CCc2ccccc2)c(=O)n3Cc2ccc(C)cc2C)C1 | -4% | x | 2 | 23µM* | x | u
CC1(C)Cc2c(sc(NC(=O)C(=O)NCCCN3CCOCC3)c2C#N)CO1 | u | -4 | 0 | -10% | 12 | -17%
CCC(=O)Nc1nnc(-c2ccco2)o1 | -10% | 4 | -4 | -12% | 23 | 2%
CCOC(=O)C1=C(CSc2nc(-c3ccccc3)ccc2C#N)OC(N)=C(C#N)C1c1ccccc1 (configuration not stated) | 10% | 8 | 0 | 2.9µM* | 0 | 3.7µM*
O=C(O)c1cc(NS(=O)(=O)c2ccc3ccccc3c2)ccc1O | 0% | -108* | -22 | -9% | -2 | -5%
COc1ccccc1-c1cc(SC)c(C#N)c(=O)o1 | -2% | -20 | -7 | 5.8µM* | u | 3.7µM*
COc1ccccc1CCNC(=O)C1CCN(c2nc3ccccc3nc2C(F)(F)F)CC1 | 0% | x | -15 | 7.3µM* | x | 16µM*
CC(=O)Nc1ccc(NC(=O)C(Cc2ccccc2)NS(=O)(=O)c2ccc3c(c2)oc(=O)n3C)cc1 (configuration not stated) | 1% | x | -1 | 4% | x | -9%
Clc1ccc2nc(C3CCCCC3)c(Cc3ccsc3)n2c1 | -17% | 18 | 7 | u | 0 | 23µM*
CC(C)C(NC(=O)CCNC(=O)c1ccc(C(C)(C)C)cc1)c1nc2ccccc2[nH]1 (configuration not stated) | -1% | -17 | -13 | 18µM* | 1 | u
COc1cc(OC)cc(N(C(=O)CNC(=O)c2ccco2)C(C(=O)NCC2CCCO2)c2ccccc2)c1 (configuration not stated) | x | 62 | 4 | u | -1 | -27%
OCC1(Cc2ccc(F)cc2)CCCN(CCCC(F)(F)F)C1 (configuration not stated) | -4% | 0 | -16 | -3% | 0 | -19%
COC(=O)[C@@]12CCCCN1[C@H](c1ccc(-c3cccc(Cl)c3)c(OC)c1)[C@@H]1C(=O)N(C)C(=O)[C@@H]12 | -16% | 9 | 3 | 21µM* | u | u
C[C@H]1CN(c2ccccc2)C(=O)[C@@H]1CC(=O)Nc1ccccc1 | -1% | 8 | -2 | -27% | -19 | 7%
CCOC(=O)N1CCN(C(=O)C2CCN(C(=O)c3cc4sccc4n3CC)CC2)CC1 | -3% | 16 | 1 | u | 8 | -21%
COc1cc(/C=N/Nc2nc(Nc3ccccc3)nc(N3CCOCC3)n2)ccc1OC(=O)c1ccco1 | 0% | 5 | 5 | 4.1µM* | u | 7.3µM*
CCOc1ccc(C2CC(=O)c3c([nH]c(C(=O)OC)c3C)C2)cc1OC (configuration not stated) | -9% | 17 | 0 | -27% | 16 | -1%
SMILES | ClpP mod | D3 antag | D3 ag | DT40 TDP1 no CPT | IL1B secr inh | TDP1 cell CPT
CCOC(=O)c1c(C)oc2c1C(=O)c1ccccc1C2=O | -1% | -5 | -8 | 4.1µM* | 60 | 4.6µM*
O=c1c2ccccc2sc2ccc(NCCCN3CCOCC3)cc12 | -4% | 0 | -12 | 23µM* | 0 | u
C[C@H]1CN([C@@H](C)CO)S(=O)(=O)c2ccc(/C=C/c3ccccc3)cc2O[C@H]1CN(C)C(=O)NC1CCCCC1 | 35µM* | u | 0 | 18µM* | -55* | u
Cc1cnc(CNc2cc(-c3cccc(NS(C)(=O)=O)c3)ncn2)cn1 | x | x | x | -6% | x | -1%
COC(=O)c1coc(-c2ccc(C)cc2)c1C(=O)OC | -12% | 35 | 5 | -11% | 9 | u
CCC(=O)N1c2ccccc2CC1C(=O)NCCN1CCN(c2ccccc2F)CC1 (configuration not stated) | -2% | x | -24 | u | x | u
CCOc1cc(N2CCOCC2)c(OCC)cc1NC(=O)COC(=O)c1cc2ccccc2cc1O | 2% | 7 | -4 | u | 3 | u
O=CN1CCN(C2CC(=O)N(c3ccc(Br)cc3)C2=O)CC1 (configuration not stated) | 35µM* | 0 | -14 | 9% | 28 | -10%
CCOC(=O)c1cc2c(=O)n3ccccc3nc2n(CC2CCCO2)c1=NC(C)=O (configuration not stated) | 60% | -13 | -4 | -24% | -13 | -4%
Cc1nn(-c2ccccc2)c(Cl)c1C1C(C#N)=C(N)OC2=C1C(=O)CC(C)(C)C2 (configuration not stated) | -1% | 4 | 3 | u | 34 | u
CC(=O)Nc1cccc(-c2csc(C(C)(O)c3cccc(F)c3)n2)c1 (configuration not stated) | -3% | u | -5 | u | 59 | 23µM*
O=C(C1CCN(S(=O)(=O)c2cccc3nsnc23)CC1)N1CCCc2ccccc21 | -2% | 2 | -6 | u | -52* | -27%
Cc1ccc(NC(=S)NCc2ccc3[nH]c4c(c3c2)CCCC4)cc1 | -7% | -12 | -5 | 13µM* | u | u
CCOC(=O)N1CCN(C(=O)CSCC(=O)Nc2nc(-c3ccc4c(c3)OCO4)cs2)CC1 | -2% | 56 | 0 | 21µM* | u | 21µM*
O=C(NC(Cc1cn(Cc2ccccc2)cn1)C(=O)O)OCC1c2ccccc2-c2ccccc21 (configuration not stated) | -2% | -9 | 0 | 13µM* | -7 | 15µM*
COc1cc(Cl)c(S(=O)(=O)NCCCn2ccnc2)cc1Cl | x | -19 | 2 | -20% | -1 | 8%
COc1ccc(C(=O)NCC2CCCO2)cc1 (configuration not stated) | -2% | 9 | 1 | 1% | 4 | -3%
